KB-3-1 cytotox – qHTS assay for MDR1-selective chemotherapeutics: Primary screen using the parental adenocarcinoma cell KB-3-1. KB-3-1 viability, CellTiter-Glo ATP luminescence, 72 h. Potency, µM (top dose mostly 46.1 µM), usual class: cytotoxic. 1.4% of 400,000 active; further: nearly all actives have a fitted effect of over 60% in size
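Cells are dispensed, compounds pinned in, plates held at 37 °C for 72 h, then CellTiter-Glo is added and luminescence read after 10 minutes. Cell line: parental KB-3-1 in phenol-red-free DMEM, 10% FBS.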
HT1080 IDH1KD tx – qHTS for induction of synthetic lethality in tumor cells producing 2HG: qHTS for the HT-1080-IDH1KD cell line; 2% of 360,000 active; HT-1080 IDH1 knockdown viability, ATP luminescence, 48 h; AID 686971, 2013; Potency, µM (doses to about 46.1 µM), inactives show at the top dose activity, negative = toxicity, most hits filed as cytotoxic;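 further: 0% = DMSO wells and -100% = cell-free medium wells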
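% activity derives from luminescence (CellTiter-Glo), normalised to DMSO and no-cell wells. HT-1080-IDH1KD cells, 750/well, had 48 h compound exposure at 37 °C.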
KB-V1 MDR tox – qHTS assay for MDR1-selective chemotherapeutics: Primary screen using the drug-selected MDR subline cells KB-V1. KB-V1 MDR cells viability, CellTiter-Glo, 72 h. Potency, µM (doses to about 46.1 µM), actives largely listed as cytotoxic. 3.4% of 400,000 active; further: nearly all actives have a fitted effect of over 60% in size
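Following 72 h at 37 degrees C with compound, KB-V1 cell viability was read by CellTiter-Glo luminescence, medium being phenol-red-free DMEM plus 10% FBS; concentration-response parameters came from normalized, curve-fitted qHTS data.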
TDP1 cell noCPT – qHTS for Inhibitors of human tyrosyl-DNA phosphodiesterase 1 (TDP1): qHTS in cells in absence of CPT. DT40 Tdp1-/- hTDP1 cells, no CPT, ATP luminescence, 48 h. Potency, µM (titrated, usually from 46.2 µM), inactives show at the top dose activity change, negative = growth inhibition, actives largely listed as inhibitors. 15% of 420,000 active; further: nearly all actives have a fitted effect of over 55% in size
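Chicken DT40 Tdp1-/- cells complemented with human TDP1, screened without camptothecin (DMSO vehicle only), 400 cells/well. Compounds pin-transferred, cells incubated at 37 °C for at least 48 hr. Growth read as ATP-dependent luminescence (CellTiter-Glo, 30 min at RT).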
TDP1 cell CPT – qHTS for Inhibitors of human tyrosyl-DNA phosphodiesterase 1 (TDP1): qHTS in cells in presence of CPT; 12% of 420,000 active; chicken DT40 Tdp1-/-;hTDP1 cells + 20 nM CPT, ATP luminescence, 48 h; AID 686979, 2013; Potency, µM (highest dose often 46.2 µM), for inactives: top-dose activity change, negative = growth inhibition, actives largely listed as inhibitors; further: nearly all actives have a fitted effect of over 55% in size
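Chicken DT40 Tdp1-/- cells stably complemented with human TDP1 were seeded at 400 cells/well in medium containing 20 nM camptothecin, exposed to pin-transferred compounds, and grown at 37 °C for at least 48 hr. Viability was read as ATP luminescence.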
HT1080-NT tox – qHTS for induction of synthetic lethality in tumor cells producing 2HG: qHTS for the HT-1080-NT fibrosarcoma cell line; Potency, µM (top dose mostly 46.1 µM), without a hit: at the top dose activity, negative = less viability, most hits filed as cytotoxic; HT-1080-NT fibrosarcoma viability, CellTiter-Glo ATP luminescence, 48 h; 1.6% of 360,000 active;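 further: NT is the 2HG producing partner of a matched IDH1 knockdown line; 0% = DMSO-treated cells and -100% = media-only wells without cells; nearly all actives have a fitted effect of over 55% in size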
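Viability by CellTiter-Glo luminescence after 48 h compound exposure at 37C of HT-1080-NT cells (750/well, RPMI, 5% FBS). % activity scaled between DMSO wells and medium-only wells, then curve-fitted and categorized by curve class.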
Numbers without * were called inactive; i = inactive; ? = inconclusive; . = no result shown. Most compounds without a hit are left out; they make up all but 19% or so of the library. The call rests on the fitted dose curve; in most records, active means well fitted curve in the direction sought with a large enough effect; inconclusive means small, poorly fitted or top-dose-only effect, or another doubt; inactive means no such curve, though single readings can be large; an effect the other way counts as inactive or inconclusive. Unless noted, on the % scale 0 is the no-effect control and ±100 the full control effect; potency means the concentration at half of the fitted maximal effect.

SMILES | KB-3-1 cytotox | HT1080 IDH1KD tx | KB-V1 MDR tox | TDP1 cell noCPT | TDP1 cell CPT | HT1080-NT tox
CC(C)(C(N)=O)N1CCN(c2ncc(C(F)(F)F)cc2Cl)CC1 | ? | ? | i | 15µM* | 15µM* | -2%
O=C(Nc1nnc(-c2ccco2)o1)C1CCCCC1 | i | 2% | i | -17% | -8% | -6%
Cc1cccc2c1-c1sc(C(=O)NCCCN3CCCC(C)C3)cc1CO2 (configuration not stated) | i | 21µM* | i | 21µM* | ? | 21µM*
C=CCN=C1S/C(=C/c2cccc([N+](=O)[O-])c2)C(=O)N1CC=C | ? | ? | i | ? | ? | ?
CNC(=O)C1CCN(Cc2cc3ccccc3n2Cc2cccc(C)c2)CC1 | i | . | i | 16µM* | 18µM* | .
Cc1ccc(CS(=O)(=O)c2ncc(Cl)c(C(=O)Nc3nc4ccc(C)cc4s3)n2)cc1 | i | . | i | 3.7µM* | 2.9µM* | .
CC(C)Oc1cccc(C(=O)C2CCCN(C(=O)c3ccccn3)C2)c1 (configuration not stated) | i | -2% | i | 10µM* | 21µM* | 11%
COc1ccc(C(=O)NCCn2cc(SCc3cccc(F)c3)c3ccccc32)cc1OC | ? | . | ? | 4.6µM* | 9.2µM* | .
COc1cc2c(cc1OC)CN(C(=O)c1oc3ccccc3c1C)CC2 | ? | -24% | ? | 23µM* | 21µM* | -29%
COc1cc(C(=O)NCc2ccc3c(c2)CCN3C(=O)c2ccc(Cl)cc2)cc(OC)c1OC | i | . | i | 15µM* | 23µM* | .
Cc1ccc(CNC(=O)c2cccc(-n3cnc4cccnc43)c2)cc1 | i | . | i | ? | ? | .
COc1cccc(CNCCO)c1OCc1ccc(Cl)cc1 | i | -9% | i | -30% | ? | -1%
COc1ccccc1C(CCNS(=O)(=O)c1ccc(C)cc1)c1ccco1 (configuration not stated) | i | 1% | ? | ? | ? | -6%
CCN(CC(=O)Nc1ccccc1C(F)(F)F)C(=O)c1oc2c(Cl)cccc2c1C | i | -9% | 18µM* | ? | -9% | -6%
COCCCN1C(=O)c2[nH]nc(-c3ccccc3O)c2C1c1ccc(Cl)cc1 (configuration not stated) | ? | ? | i | ? | 23µM* | -22%
CC(C)N(c1ccc(C=O)cc1)C(C)C | i | . | i | -2% | -29% | .
COC(=O)c1c(NC(=O)COC(=O)[C@@H](NS(=O)(=O)c2ccc(C)cc2)C(C)C)sc2c1CCC2 | i | -2% | ? | 23µM* | ? | -3%
CCOc1ccc(C(=O)Nc2cccc(C(=O)O)c2)cc1Cl | i | 19% | ? | ? | -12% | 13%
Cn1cc(C(c2ccccc2OCC(=O)O)c2cn(C)c3ccccc23)c2ccccc21 | i | 1% | i | 16µM* | 12µM* | -13%

Screens (PubChem BioAssay)
